# The campaign covered roughly 48,000 compounds. About 13,000 (27%) showed an effect of 50% or more. Some of the results follow.
# Tested on: Wolbachia pipientis
# Assay: Anti-Wolbachia Cell-Based Screen
# Assay type: functional
# Parameters: scale not given: in the data most compounds retested in dose-response had high values
# Conditions: 5 µM
row,Structure (SMILES),Percent Effect [%]
1,CCn1c(Nc2ccccc2OC)nc2c(C)nn(C)c2c1=O,5.481
2,CSCCC(NC(N)=O)C(=O)N1CCC(Cc2ccccc2)CC1 (stereo not drawn),-1.467
3,CCOC(=O)c1n[nH]cc1CN1CCOC(Cc2ccccc2)C1 (stereo not drawn),4.032
4,CN(CCO)Cc1nnc(C2CCN(C(=O)c3cc[nH]c3)CC2)n1C,-143.4
5,O=C(CC1CC1)N1CCC2(CC1)CN(CCn1cccn1)C(=O)CO2,0.04038
6,c1cc(-c2noc([C@@H]3CCCN3C3CCC3)n2)cc(N2CCCC2)n1,-5.247
7,c1ccc(Cc2noc(-c3ccc(NCC4CCCOC4)nc3)n2)cc1 (stereo not drawn),130.1
8,COC(=O)N1CCCC(NC(=O)NCc2nc(C)cs2)C1 (stereo not drawn),-5.295
9,Cc1cnc(C(=O)N2CC[C@H]3C[C@@H](c4nc(C)cs4)O[C@@H]3C2)cn1,-16.87
10,Cc1cncc(C(=O)N[C@@H]2CC[C@@H](N3CCOCC3)[C@@H]2O)c1,120
11,COc1ccc(OC)c(C2CCN(C3CCOCC3)C2)c1 (stereo not drawn),1.409
12,Cc1ccc(-c2ccnc(N[C@H]3COC[C@@H]3N3CCCC3)n2)c(C)n1,-11.11
13,Cc1noc(C(C)C)c1C(=O)NCc1ccc2c(c1)OCCO2,83.78
14,O=C(CC1CCCCC1)NC1CCCCNC1=O (stereo not drawn),129.3
15,COCc1nc(N2CC[C@H](N(C)C)C2)c2cnn(C)c2n1,102.3
16,COc1ccc(Oc2ccc(C(F)(F)F)cn2)cc1CN1CCCC1,-1.522
17,c1coc(CN2CCc3onc(Cn4ccnc4)c3C2)c1,-8.337
18,CCCS(=O)(=O)N1C[C@@H]2COC[C@@H](Cc3nc(C)no3)[C@@H]2C1,1.373
19,CC[C@H]1CN(C(=O)c2cnc(CN3CCCC3)s2)CC[C@@]1(C)O,12.41
20,Cn1cnc(S(=O)(=O)NCC2(O)CCOc3ccccc32)c1 (stereo not drawn),-16.89
21,Nc1cc(-c2c[nH]nc2C2CCCCN2C(=O)C2CCCC2)ccn1 (stereo not drawn),118.9
22,Cc1ccc(CN2CCc3c(C(=O)N(C)C)nn(C)c3C2)s1.O=C(O)C(F)(F)F,-3.635

row,Structure (SMILES),Percent Effect [%]
1,O=S(=O)(CC1CCOCC1)NCc1ccnc(O)c1,1.758
2,COc1ccccc1CNc1cnn(CC(F)F)c1,103.3
3,O=C(O)[C@]12CCCN(Cc3cccnc3)[C@@H]1CCN(c1cnccn1)C2,-19.78
4,Cc1cccc2c1nc1n2[C@@H](CNC(=O)NC(C)C)COC1,-19.06
5,COC[C@@]12CC[C@@H](N3CCOCC3)C[C@H]1CCN(c1cc(C)ccn1)C2,-3.135
6,CC(C)c1nsc(N2CCn3c(nnc3-c3ccccc3)C2)n1,-7.754
7,COc1ccc(-c2cc(C3CCCCCN3S(=O)(=O)N(C)C)on2)cc1 (stereo not drawn),-9.2
8,CNC(=O)CN1C(=O)CCC12CCCN(Cc1cccc(F)c1)C2.O=C(O)C(F)(F)F.O=C(O)C(F)(F)F (stereo not drawn),0.4911
9,CN(CCNc1ncc2c(n1)CCN2c1ccccc1)S(C)(=O)=O,7.395
10,Cc1cnn(CC2CN(Cc3nc(C4CC4)no3)CCO2)c1 (stereo not drawn),115.6
11,Cc1nccn1-c1ccc(N2CCC(NC(C)C(C)C)CC2)cc1 (stereo not drawn),16.28
12,CCCN(CC(F)(F)F)C(=O)c1cc(F)cc2[nH]cnc12,-1.946
13,CN(C)C(=O)C1CCc2nnc(CNC(=O)c3ccc(Cl)cc3Cl)n21 (stereo not drawn),114.2
14,C/C=C(\C)CN1C[C@H](NC(=O)c2cnc(O)cn2)C[C@H]1C(=O)NCC,-10.14
15,Cc1ccc2nc(C)cc(C(=O)NC(C)c3nnn[nH]3)c2c1 (stereo not drawn),-5.758
16,Cc1nn(C)cc1-c1ccnc(N(C)Cc2cccs2)n1,-35.4
17,Cc1nc(C)n(CC2CN(c3ncnc4[nH]ccc34)CCO2)n1 (stereo not drawn),9.938
18,Cc1cccc(NC(=O)C2CCc3ccccc3N2)c1.Cl (stereo not drawn),2.596
19,CNc1cc(N2CCCC2CNCc2ccc(Cl)o2)ncn1 (stereo not drawn),6.692
20,Nc1cc(C(=O)N2CCCC3(C=Cc4ccccc4O3)CC2)ccn1 (stereo not drawn),-15.12
21,COC(=O)c1sccc1S(=O)(=O)N1CCC(Oc2ncccc2Cl)CC1,25.07
22,O=C(CN1CCNCC1)N1CC[C@@H](c2ccc3ccccc3c2)[C@H](O)C1,6.521

row,Structure (SMILES),Percent Effect [%]
1,Cc1ccc(CN2CCc3onc(C(=O)N4CCCC4)c3C2)o1.O=C(O)C(F)(F)F,105.8
2,CC(=O)N1CCC2(CC1)CC(NC(=O)N(C)C)c1cc(C)ccc12 (stereo not drawn),112.2
3,CCN1CCN(C[C@@H]2CN(c3ncc(Cl)cc3F)C[C@@H]2CO)CC1,3.895
4,Cn1cc(CN2CCC[C@]3(C[C@@H](Oc4ncccc4F)CO3)C2)cn1.O=C(O)C(F)(F)F.O=C(O)C(F)(F)F,104.4
5,Cc1nc(C)n(C2CCCN(C(=O)CCOC(C)C)C2)n1 (stereo not drawn),104.7
6,CN(C)CCN(C)S(=O)(=O)Cc1ccc(Br)cc1,-1.249
7,COc1cc(N2CCCn3cnc(COCCO)c3C2)ncn1,-11.76
8,Cc1cnn(CC2CN(CCc3ccncc3)CCO2)c1 (stereo not drawn),-9.167
9,CC(c1ccco1)N(C(=O)CNc1ccc(C#N)cc1)C1CC1 (stereo not drawn),-9.874
10,Cc1ccc(-c2noc([C@@H]3C[C@H](NC(=O)CC(C)(C)C)CN3C)n2)cc1,-9.06
11,Cc1cc2n(n1)CC(CNC1CCN(c3ccc(F)cc3)CC1)CN2 (stereo not drawn),8.147
12,CCc1cc(N2C[C@H](C3CC3)[C@@H](N)C2)nc(N2CCCC2)n1,13.06
13,CC(C)c1noc(CNc2ccccc2CC(=O)N(C)C)n1,6.812
14,Cc1sc2nc(C(F)(F)F)nc(N3CCC(NS(C)(=O)=O)CC3)c2c1C,11.4
15,Cc1ccc(N2C[C@H](C(=O)NCC3CC3)[C@@H]3CCO[C@@H]3C2)nn1.O=C(O)C(F)(F)F,0.6774
16,Cc1cc(C)c2cc(CNCc3cccnc3)c3nn(C)c(=O)n3c2c1,113.3
17,CC(C)N1CCC(CC(=O)N2CCCCC2CCn2cccn2)CC1 (stereo not drawn),17.49
18,Cc1nn(C)c(Cl)c1C1CCCN1Cc1nnc(C2CC2)n1C (stereo not drawn),-12.44
19,NS(=O)(=O)c1ccc(F)c(C(=O)NCCSc2ccccn2)c1,2.11
20,Cc1ccc(CCNc2ncnc3sc4c(c23)CCNC4)o1,6.04
21,COCCCC(=O)N(CCC(=O)O)Cc1ccc(F)c(F)c1,97.51
22,Cc1nc(N)sc1C(=O)N1CCCC(c2nccn2CCCN(C)C)C1 (stereo not drawn),8.356

row,Structure (SMILES),Percent Effect [%]
1,CC(C)NC(=O)CCNC(=O)c1cc(F)ccc1NS(C)(=O)=O,-9.152
2,CNC[C@H]1CC[C@H](c2cc(CN(C)S(=O)(=O)N(C)C)n(C)n2)CC1.Cl,79.31
3,Cc1nc2ccccc2nc1CN1CCCCC1Cn1cccn1 (stereo not drawn),-6.205
4,CCN(Cc1cccc(-c2ccncc2)c1)S(N)(=O)=O,-1.235
5,CN(C)S(=O)(=O)N1C[C@@H]2CC[C@H](C1)N(Cc1ccc3nsnc3c1)C2,4.433
6,O=S(=O)(C1CC1)N1CCC2(CC1)COC(COc1cccnc1)C2 (stereo not drawn),-3.155
7,Cc1nc(-c2ccoc2)n(CC(=O)N(C)CC(C)C)c1C,99.79
8,Cc1ocnc1C(=O)N[C@H]1CN(CC2CCC2)C[C@@H]1C(C)C,16.35
9,CC(C1CC1)N(C)Cc1nnc(-c2ccc(Br)s2)o1 (stereo not drawn),-7.051
10,CNS(=O)(=O)CCn1cc(-c2ccc(OC)c(OC)c2)nn1,-29.27
11,Clc1cc(CN2CCCC2Cn2cncn2)c2ncccc2c1 (stereo not drawn),9.576
12,Cc1nc2ccnn2c(C)c1CCC(=O)N1CCC(C(N)=O)CC1,1.242
13,CCOCCCC(=O)Nc1cc(C(N)=O)ccc1N1CCCCC1,2.668
14,COc1cccc(CC(=O)N2CCCN(c3ccnc(C)c3)CC2)c1,-23.77
15,CC(C)=CCN1CCOC(Cn2nc(C)cc2C)C1 (stereo not drawn),-20.01
16,CCCc1cc(C(=O)N(C)Cc2cnc3ccccc3n2)n(C)n1,-19.21
17,Cc1nnsc1C(=O)N1CCN(C(=O)C2CCC2)[C@@H]2CS(=O)(=O)C[C@@H]21,2.369
18,Cc1cc(N2CCC(O)(CN(C)C(=O)CCN)C2)c2cnccc2n1 (stereo not drawn),98.27
19,COc1ccccc1OC(C)CNC(=O)c1cnc[nH]1 (stereo not drawn),110.3
20,COCCOCCNC(=O)C(C)Oc1ccccc1C(F)(F)F (stereo not drawn),0.2325
21,CCCc1cc(NCc2ccc(CO)cc2)n2nccc2n1,-5.904
22,Cc1noc(C(C)C)c1C(=O)NCCC(=O)N1CCCCC1,90.26

row,Structure (SMILES),Percent Effect [%]
1,COCc1ncc(-c2nccn2CCN(C)C)cn1,3.066
2,CC(C(=O)NCc1ccc(F)cc1)N(C)CCN1CCOCC1 (stereo not drawn),8.931
3,CCOc1ccc(NC(=O)c2scnc2CC)cc1CO,-2.962
4,COc1ccc(S(=O)(=O)N2CCC[C@@H]3CN(C(=O)C4CC4)C[C@@H]32)cc1,61.28
5,COCCN1CCN(Cc2cccc(C(=O)N(C)C)c2)CC1C (stereo not drawn),-4.413
6,Cc1cccc(CN2Cc3[nH]nc(COCCO)c3C2)n1.O=C(O)C(F)(F)F,-6.746
7,CCn1c(C2CCN(C(=O)c3cc(CC(C)C)no3)CC2)nn(C)c1=O,80.93
8,Nc1nc(N)c2c(n1)OC1(CCN(C(=O)CC3CCNCC3)CC1)C2,145.9
9,CCOC(=O)C(C)NC(=O)N1CCN(c2nc3ccccc3n2C)CC1 (stereo not drawn),155.3
10,Cn1cc(CN2CCC[C@]3(C(=O)O)CN(c4cnccn4)CC[C@@H]23)cn1,-2.616
11,O=C(CCC(=O)N1CCC(c2noc3cc(F)ccc23)CC1)NC1CC1,145.4
12,COc1ccc(CN(C)C(=O)NCc2c(C)cc(C)[nH]c2=O)cc1,-0.4347
13,CC(Oc1ccccc1C(F)(F)F)C(=O)NS(=O)(=O)C(C)C (stereo not drawn),-1.095
14,COc1ccccc1C(=O)Nc1c(F)c(C(=O)NC2CCCC2)nn1C,102.6
15,CN(C)C(C(=O)N1CC(c2ccccn2)C1)c1cccc(F)c1 (stereo not drawn),0.3934
16,CNC(=O)CN1CCC(NC(=O)CC(C)CCc2ccccc2)CC1 (stereo not drawn),1.042
17,Cc1nc(C(C)(C)NCc2ncc(C3CC3)o2)sc1C,-9.268
18,Cc1c(CN2CCCC2c2cncc(CN3CCCC3)n2)cnn1C (stereo not drawn),74.36
19,COc1ccc(-c2nc3c([nH]2)CCNC3)c(OC)c1OC,-10.21
20,O=C(CCCc1cn[nH]c1)N1C[C@@H](CN2CCCC2)C[C@H](CO)C1,-0.9744

# From ChEMBL document CHEMBL3988442, “University of Dundee, Small-Polar-MMV Screening Library” (2021)
